Experimental findings from PubChem BioAssay AID672 (University of Pittsburgh Molecular Library Screening Center, 2007) are described below.

The other results are listed elsewhere or left out. A number with no mark means an inactive call. The rule behind the calls is not given here.

The nature of the test: redox cycling hydrogen peroxide production, dose response, artefact control, biochemical, probe assessment (AID 672). As to conditions: Redox cycling H2O2 generation, DTT, phenol red/HRP.

Consider `CCc1ccc(NC(=O)CSc2nc3ccccc3c(=O)n2CCN2CCOCC2)cc1`, for which the EC50 – broadly, the midpoint of the concentration-response curve – is > 50 µM.
